Consider one compound from PubChem BioAssay AID651826 (Vanderbilt Specialized Chemistry Center, 2012).

The nature of the assay: off-target binding across receptor panel, profiling panel, selectivity assay for E-cadherin project, biochemical, Ricerca panel, radioligand binding (AID 651826). As to conditions: Ricerca radioligand binding/enzyme panel, % inhibition, at 10 µM, stronger effect = higher value.

SMILES strings stand for the structures. The source made the active and inactive calls.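 Rule for the calls: active = inhibition above 50% of specific binding or functional response at a panel target; inactive = the rest.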

What is called inhibition is the drop in the measured response relative to a control, in per cent. On to `O=C(NCCCNC(=O)c1ccc[nH]c1=O)c1cc(-c2ccccc2)on1`, for which the inhibition is 74% (active). For the setting “measured here: 5-HT1A binding”, the inhibition is -4%. For the setting “measured here: GABAA muscimol site binding”, the inhibition came to 20%. Also, the inhibition (measured here: adenosine A1 binding) came to 71%. Besides, where the note is “measured here: cannabinoid CB1 binding”, the inhibition was -23%. Under “measured here: dopamine D3 binding”, the inhibition is 18%. Besides, the inhibition (measured here: dopamine transporter binding) was 31%. Further, the inhibition (measured here: hERG channel binding) worked out at 13%. Besides, the inhibition (measured here: mu opioid binding) is -5%. Under “measured here: muscarinic M1 binding”, the inhibition was 9%. Where the note is “measured here: norepinephrine transporter binding”, the inhibition stood at 13%. Further, the inhibition (measured here: serotonin transporter binding) was found to be 10%. Besides, the inhibition (measured here: sigma1 receptor binding) stood at 47%.
